Reference: article PMC7862700, “An all-to-all approach to the identification of sequence-specific readers for epigenetic DNA modifications on cytosine”

Tests used:
Test in all cases: DAPPL (digital affinity profiling via proximity ligation, sequencing); 10 mM Tris-HCl pH 7.5, 50 mM NaCl, 1 mM DTT, 4% glycerol, room temperature, 30 min; GST-TFs on glutathione beads, 16-mer random dsDNA library, 0.1% formaldehyde crosslink after washing; high values mean tight binding
FEV = target: T1, FEV (Homo sapiens, UniProt Q99581 1-238); settings: protein: recombinant; tags: N-terminal GST; dsDNA, one strand shown
T1 sequence: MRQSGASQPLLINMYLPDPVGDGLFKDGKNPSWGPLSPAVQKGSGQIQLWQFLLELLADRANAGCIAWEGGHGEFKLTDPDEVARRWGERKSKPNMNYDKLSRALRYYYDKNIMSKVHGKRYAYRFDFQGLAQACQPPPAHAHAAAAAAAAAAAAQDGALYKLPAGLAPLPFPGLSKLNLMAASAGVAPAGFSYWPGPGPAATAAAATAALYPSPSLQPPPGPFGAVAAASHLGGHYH
Method in brief: (§1)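 Human transcription factors were made in yeast as GST fusions, captured on glutathione beads and barcoded with DNA. With a tag-only sample included, the pool was incubated with 200 nmole of a random double-stranded 16-mer DNA library in Tris/NaCl/DTT/glycerol buffer at room temperature for 30 min, then crosslinked with 0.1% formaldehyde after washing, ligated by proximity, amplified and sequenced. For binding signal, each hexamer's read frequency for a factor is divided by its frequency for the tag-only sample.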

ETV5 = ETV5 (Homo sapiens, UniProt P41161 1-510); settings: protein: recombinant; tags: N-terminal GST; dsDNA, one strand shown
Method in brief: as §1

HSF1 = HSF1 (Homo sapiens, UniProt Q00613 1-529); settings: protein: recombinant; tags: N-terminal GST; chain copies: 3; dsDNA, one strand shown
Method in brief: as §1

SPIC = target: T2, SPIC (Homo sapiens, UniProt Q8N5J4 1-248); settings: protein: recombinant; tags: N-terminal GST; dsDNA, one strand shown
T2 sequence: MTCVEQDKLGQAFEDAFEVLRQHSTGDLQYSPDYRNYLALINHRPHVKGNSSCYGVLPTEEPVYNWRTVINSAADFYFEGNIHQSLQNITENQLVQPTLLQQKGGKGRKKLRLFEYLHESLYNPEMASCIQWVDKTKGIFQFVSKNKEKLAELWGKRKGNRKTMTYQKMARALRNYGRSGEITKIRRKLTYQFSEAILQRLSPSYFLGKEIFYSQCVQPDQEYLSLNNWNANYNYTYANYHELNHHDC
Method in brief: as §1

ELF4 = ELF4 (Homo sapiens, UniProt Q99607 1-663); settings: protein: recombinant; tags: N-terminal GST; dsDNA, one strand shown
Method in brief: as §1

ELK4 = target: T3, ELK4 (Homo sapiens, UniProt P28324-2 1-405); settings: protein: recombinant; tags: N-terminal GST; dsDNA, one strand shown
T3 sequence: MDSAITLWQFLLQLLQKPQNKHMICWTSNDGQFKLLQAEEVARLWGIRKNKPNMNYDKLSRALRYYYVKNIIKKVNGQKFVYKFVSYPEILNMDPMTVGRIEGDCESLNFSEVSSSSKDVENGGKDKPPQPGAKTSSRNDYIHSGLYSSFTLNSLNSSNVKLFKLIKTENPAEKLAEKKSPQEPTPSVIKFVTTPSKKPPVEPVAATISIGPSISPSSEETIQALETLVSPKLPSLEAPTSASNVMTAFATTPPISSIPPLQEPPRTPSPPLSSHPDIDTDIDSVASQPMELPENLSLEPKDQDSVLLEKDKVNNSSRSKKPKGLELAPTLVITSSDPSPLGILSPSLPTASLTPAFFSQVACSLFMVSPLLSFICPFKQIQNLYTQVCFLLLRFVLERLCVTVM
Method in brief: as §1

ETV2 = target: T4, ETV2 (Homo sapiens, UniProt O00321 1-342); settings: protein: recombinant; tags: N-terminal GST; dsDNA, one strand shown
T4 sequence: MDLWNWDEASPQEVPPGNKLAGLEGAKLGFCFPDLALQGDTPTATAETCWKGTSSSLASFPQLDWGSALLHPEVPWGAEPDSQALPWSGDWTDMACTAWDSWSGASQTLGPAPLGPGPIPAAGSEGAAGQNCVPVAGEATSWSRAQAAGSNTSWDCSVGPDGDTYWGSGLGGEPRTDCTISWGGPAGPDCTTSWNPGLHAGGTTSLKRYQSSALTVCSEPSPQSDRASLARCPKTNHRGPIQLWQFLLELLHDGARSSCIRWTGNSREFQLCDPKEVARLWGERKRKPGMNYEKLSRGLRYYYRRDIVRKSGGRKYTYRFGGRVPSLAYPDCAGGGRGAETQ
Method in brief: as §1

ELF3 = target: T5, ELF3 (Homo sapiens, UniProt P78545 1-371); settings: protein: recombinant; tags: N-terminal GST; dsDNA, one strand shown
T5 sequence: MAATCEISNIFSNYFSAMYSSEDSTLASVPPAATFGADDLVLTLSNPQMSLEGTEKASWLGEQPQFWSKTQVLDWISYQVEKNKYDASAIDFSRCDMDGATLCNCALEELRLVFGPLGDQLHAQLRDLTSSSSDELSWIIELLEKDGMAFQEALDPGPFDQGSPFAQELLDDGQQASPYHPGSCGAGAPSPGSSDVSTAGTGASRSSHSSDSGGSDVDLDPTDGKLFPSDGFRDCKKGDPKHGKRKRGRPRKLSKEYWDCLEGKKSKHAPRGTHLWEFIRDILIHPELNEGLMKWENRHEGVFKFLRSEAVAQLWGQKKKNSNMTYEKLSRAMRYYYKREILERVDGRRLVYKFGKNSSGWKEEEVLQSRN
Method in brief: as §1

CRX = CRX (Homo sapiens, UniProt O43186 1-299); settings: protein: recombinant; tags: N-terminal GST; dsDNA, one strand shown
Method in brief: as §1

ETV1 = ETV1 (Homo sapiens, UniProt P50549 1-477); settings: protein: recombinant; tags: N-terminal GST; dsDNA, one strand shown
Method in brief: as §1

ERF = target: T6, ERF (Homo sapiens, UniProt P50548 1-548); settings: protein: recombinant; tags: N-terminal GST; dsDNA, one strand shown
T6 sequence: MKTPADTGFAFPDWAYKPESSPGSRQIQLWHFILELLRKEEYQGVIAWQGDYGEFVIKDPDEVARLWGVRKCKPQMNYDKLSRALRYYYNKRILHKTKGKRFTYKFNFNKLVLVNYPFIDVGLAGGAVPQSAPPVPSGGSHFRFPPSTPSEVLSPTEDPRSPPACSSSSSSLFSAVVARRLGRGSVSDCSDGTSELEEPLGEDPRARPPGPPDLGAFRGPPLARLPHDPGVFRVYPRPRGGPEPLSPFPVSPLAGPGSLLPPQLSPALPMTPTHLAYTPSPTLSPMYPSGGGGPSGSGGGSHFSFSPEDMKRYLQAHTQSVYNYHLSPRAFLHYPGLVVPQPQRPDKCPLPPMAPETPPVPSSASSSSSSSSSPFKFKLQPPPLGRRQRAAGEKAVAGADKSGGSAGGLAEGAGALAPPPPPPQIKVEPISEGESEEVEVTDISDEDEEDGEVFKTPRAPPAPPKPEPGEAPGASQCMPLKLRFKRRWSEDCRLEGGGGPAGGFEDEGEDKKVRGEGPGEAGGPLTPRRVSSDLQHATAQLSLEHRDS
Method in brief: as §1

ETV3L = target: T7, ETV3L (Homo sapiens, UniProt Q6ZN32 1-361); settings: protein: recombinant; tags: N-terminal GST; dsDNA, one strand shown
T7 sequence: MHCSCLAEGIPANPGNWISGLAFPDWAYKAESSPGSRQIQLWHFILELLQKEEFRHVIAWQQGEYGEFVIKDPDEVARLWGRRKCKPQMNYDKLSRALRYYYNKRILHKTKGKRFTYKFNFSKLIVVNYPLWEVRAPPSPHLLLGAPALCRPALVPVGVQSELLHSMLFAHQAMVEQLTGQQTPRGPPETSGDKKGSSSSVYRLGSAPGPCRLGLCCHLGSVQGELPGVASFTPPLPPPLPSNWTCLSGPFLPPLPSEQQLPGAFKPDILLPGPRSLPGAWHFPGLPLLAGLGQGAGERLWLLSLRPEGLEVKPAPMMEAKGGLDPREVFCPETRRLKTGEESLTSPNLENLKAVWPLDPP
Method in brief: as §1

ETS2 = target: T8, ETS2 (Homo sapiens, UniProt P15036 1-469); settings: protein: recombinant; tags: N-terminal GST; dsDNA, one strand shown
T8 sequence: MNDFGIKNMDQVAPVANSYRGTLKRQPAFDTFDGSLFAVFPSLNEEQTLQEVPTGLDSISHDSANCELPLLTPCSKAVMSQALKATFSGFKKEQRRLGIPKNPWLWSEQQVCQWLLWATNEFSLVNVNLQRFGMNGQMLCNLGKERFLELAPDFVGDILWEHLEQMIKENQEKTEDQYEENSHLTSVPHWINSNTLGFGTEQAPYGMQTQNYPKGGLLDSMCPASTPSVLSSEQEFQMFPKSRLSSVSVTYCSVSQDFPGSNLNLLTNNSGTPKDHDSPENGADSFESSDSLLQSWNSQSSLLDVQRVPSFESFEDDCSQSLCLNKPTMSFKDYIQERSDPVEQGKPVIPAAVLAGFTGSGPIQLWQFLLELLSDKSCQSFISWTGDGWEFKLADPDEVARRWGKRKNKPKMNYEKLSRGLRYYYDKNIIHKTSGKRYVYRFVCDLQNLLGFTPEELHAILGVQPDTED
Method in brief: as §1

SPDEF = target: T9, SPDEF (Homo sapiens, UniProt O95238 1-335); settings: protein: recombinant; tags: N-terminal GST; dsDNA, one strand shown
T9 sequence: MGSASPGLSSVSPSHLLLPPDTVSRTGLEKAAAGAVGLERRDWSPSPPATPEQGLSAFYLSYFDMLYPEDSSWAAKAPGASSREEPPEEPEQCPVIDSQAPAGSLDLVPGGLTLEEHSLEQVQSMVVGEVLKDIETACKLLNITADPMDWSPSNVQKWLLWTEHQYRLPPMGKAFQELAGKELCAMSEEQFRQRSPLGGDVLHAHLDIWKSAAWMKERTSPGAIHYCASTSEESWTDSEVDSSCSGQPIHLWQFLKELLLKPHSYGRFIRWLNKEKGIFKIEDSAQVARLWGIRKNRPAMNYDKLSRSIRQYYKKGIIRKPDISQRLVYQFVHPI
Method in brief: as §1

ETV7 = target: T10, ETV7 (Homo sapiens, UniProt Q9Y603 1-341); settings: protein: recombinant; tags: N-terminal GST; dsDNA, one strand shown
T10 sequence: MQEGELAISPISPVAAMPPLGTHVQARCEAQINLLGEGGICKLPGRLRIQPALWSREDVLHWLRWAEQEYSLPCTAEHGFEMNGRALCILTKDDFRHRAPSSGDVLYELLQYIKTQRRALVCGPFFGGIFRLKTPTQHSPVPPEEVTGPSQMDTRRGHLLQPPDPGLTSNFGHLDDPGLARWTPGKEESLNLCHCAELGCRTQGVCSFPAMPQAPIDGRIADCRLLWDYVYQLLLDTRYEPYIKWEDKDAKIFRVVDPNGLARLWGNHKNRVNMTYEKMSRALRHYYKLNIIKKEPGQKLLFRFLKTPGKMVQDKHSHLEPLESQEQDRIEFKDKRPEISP
Method in brief: as §1

ELF5 = target: T11, ELF5 (Homo sapiens, UniProt Q9UKW6-2 1-255); settings: protein: recombinant; tags: N-terminal GST; dsDNA, one strand shown
T11 sequence: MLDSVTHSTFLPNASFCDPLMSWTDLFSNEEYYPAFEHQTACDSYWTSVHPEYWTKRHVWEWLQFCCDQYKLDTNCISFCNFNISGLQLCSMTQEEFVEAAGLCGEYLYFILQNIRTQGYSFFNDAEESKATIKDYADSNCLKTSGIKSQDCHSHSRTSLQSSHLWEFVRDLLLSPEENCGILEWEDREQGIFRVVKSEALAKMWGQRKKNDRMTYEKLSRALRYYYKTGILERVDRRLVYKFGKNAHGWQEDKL
Method in brief: as §1

ETV3 = target: T12, ETV3 (Homo sapiens, UniProt P41162-2 1-143); settings: protein: recombinant; tags: N-terminal GST; dsDNA, one strand shown
T12 sequence: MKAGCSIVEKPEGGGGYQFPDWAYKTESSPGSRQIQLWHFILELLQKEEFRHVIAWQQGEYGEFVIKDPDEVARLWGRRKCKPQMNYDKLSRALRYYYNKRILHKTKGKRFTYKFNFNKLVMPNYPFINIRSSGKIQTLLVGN
Method in brief: as §1

ETV6 = ETV6 (Homo sapiens, UniProt P41212 1-452); settings: protein: recombinant; tags: N-terminal GST; dsDNA, one strand shown
Method in brief: as §1

Sequence of ETV6 (P41212 whole entry): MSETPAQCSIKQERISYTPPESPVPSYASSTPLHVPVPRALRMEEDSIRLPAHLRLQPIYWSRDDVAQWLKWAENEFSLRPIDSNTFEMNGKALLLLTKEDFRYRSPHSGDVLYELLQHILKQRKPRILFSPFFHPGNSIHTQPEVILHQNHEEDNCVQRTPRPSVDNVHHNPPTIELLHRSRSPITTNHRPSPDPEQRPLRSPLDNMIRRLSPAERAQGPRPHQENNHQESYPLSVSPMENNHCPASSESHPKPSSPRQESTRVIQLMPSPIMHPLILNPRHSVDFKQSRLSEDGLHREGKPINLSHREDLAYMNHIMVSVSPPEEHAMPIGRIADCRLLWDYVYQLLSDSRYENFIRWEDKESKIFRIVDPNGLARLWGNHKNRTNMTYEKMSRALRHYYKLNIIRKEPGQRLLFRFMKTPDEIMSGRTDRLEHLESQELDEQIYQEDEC
Sequence of HSF1 (Q00613 whole entry): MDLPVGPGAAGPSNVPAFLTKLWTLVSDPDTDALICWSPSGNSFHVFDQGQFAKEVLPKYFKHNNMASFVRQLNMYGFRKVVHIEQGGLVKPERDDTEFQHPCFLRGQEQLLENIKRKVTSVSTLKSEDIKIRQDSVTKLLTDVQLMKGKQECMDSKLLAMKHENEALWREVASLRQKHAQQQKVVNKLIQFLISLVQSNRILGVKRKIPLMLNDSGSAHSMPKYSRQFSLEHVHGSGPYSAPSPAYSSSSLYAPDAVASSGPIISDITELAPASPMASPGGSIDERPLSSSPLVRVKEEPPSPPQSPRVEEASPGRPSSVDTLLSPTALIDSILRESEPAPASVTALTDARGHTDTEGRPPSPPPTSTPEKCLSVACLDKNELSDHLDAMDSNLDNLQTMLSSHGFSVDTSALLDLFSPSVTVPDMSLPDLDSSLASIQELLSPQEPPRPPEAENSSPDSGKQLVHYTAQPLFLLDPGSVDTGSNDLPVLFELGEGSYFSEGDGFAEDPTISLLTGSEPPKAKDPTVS
Sequence of ETV5 (P41161 whole entry): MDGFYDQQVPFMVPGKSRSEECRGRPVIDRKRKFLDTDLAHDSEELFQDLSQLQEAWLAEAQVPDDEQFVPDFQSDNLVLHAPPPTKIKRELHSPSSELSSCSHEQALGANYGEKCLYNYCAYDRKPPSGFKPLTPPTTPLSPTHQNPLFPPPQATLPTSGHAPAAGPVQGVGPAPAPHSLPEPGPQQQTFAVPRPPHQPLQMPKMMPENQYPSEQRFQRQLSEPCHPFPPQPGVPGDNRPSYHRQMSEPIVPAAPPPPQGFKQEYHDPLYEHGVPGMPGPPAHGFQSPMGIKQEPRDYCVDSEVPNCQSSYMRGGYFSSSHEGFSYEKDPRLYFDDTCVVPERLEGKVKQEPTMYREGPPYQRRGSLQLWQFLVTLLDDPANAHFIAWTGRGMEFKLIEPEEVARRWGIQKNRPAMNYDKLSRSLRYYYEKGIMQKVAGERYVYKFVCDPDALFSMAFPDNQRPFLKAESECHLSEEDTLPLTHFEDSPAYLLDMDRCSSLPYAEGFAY
Sequence of ETV1 (P50549 whole entry): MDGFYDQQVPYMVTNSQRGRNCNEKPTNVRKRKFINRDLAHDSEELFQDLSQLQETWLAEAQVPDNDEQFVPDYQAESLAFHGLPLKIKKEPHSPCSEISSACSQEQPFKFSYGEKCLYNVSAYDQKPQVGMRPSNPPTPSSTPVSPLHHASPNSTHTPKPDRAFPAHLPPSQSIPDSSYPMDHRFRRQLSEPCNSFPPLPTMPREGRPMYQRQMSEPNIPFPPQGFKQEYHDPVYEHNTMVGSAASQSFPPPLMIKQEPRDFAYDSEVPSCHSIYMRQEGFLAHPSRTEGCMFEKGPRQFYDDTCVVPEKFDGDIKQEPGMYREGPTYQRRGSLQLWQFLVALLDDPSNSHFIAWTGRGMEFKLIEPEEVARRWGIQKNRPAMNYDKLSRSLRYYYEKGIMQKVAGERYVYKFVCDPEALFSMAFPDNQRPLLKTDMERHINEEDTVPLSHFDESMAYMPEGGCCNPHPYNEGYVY
Sequence of ELF4 (Q99607 whole entry): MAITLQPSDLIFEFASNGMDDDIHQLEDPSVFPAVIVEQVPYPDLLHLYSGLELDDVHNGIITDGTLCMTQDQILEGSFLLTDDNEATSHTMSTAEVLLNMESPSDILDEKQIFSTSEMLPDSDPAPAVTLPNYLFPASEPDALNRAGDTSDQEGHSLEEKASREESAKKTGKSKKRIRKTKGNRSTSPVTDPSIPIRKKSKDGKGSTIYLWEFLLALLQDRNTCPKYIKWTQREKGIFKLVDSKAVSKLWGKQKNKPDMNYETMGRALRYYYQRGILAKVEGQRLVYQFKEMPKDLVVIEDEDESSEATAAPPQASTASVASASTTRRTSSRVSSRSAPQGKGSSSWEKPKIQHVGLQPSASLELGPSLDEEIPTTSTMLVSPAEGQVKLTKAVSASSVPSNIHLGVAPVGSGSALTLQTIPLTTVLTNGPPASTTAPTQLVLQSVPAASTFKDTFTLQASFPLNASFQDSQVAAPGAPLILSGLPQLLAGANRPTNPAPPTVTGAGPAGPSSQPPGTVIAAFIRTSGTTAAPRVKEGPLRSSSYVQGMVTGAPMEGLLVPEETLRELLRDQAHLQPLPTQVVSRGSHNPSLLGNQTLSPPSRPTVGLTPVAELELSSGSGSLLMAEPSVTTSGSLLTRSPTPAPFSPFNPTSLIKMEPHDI
Sequence of CRX (O43186 whole entry): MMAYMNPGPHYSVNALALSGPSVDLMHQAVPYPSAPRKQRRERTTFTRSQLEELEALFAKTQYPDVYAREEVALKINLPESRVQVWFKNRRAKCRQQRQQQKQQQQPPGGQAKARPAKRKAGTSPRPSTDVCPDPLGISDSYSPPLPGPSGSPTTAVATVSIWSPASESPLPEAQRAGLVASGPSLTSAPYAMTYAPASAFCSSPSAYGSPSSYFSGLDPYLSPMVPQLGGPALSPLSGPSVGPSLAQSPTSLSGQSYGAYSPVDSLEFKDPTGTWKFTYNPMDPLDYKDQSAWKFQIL

Sequence: TTGGGG
- binding signal (FEV): 1.17 fold enrichment (6-mer frequency, TF over GST control)
- binding signal (ETV5): 1.24 fold enrichment (6-mer frequency, TF over GST control)
- binding signal (HSF1): 1.11 fold enrichment (6-mer frequency, TF over GST control)
- binding signal (SPIC): 1.21 fold enrichment (6-mer frequency, TF over GST control)
- binding signal (ELF4): 1.24 fold enrichment (6-mer frequency, TF over GST control)
- binding signal (ELK4): 1.34 fold enrichment (6-mer frequency, TF over GST control)
- binding signal (ETV2): 1.17 fold enrichment (6-mer frequency, TF over GST control)
- binding signal (ELF3): 1.24 fold enrichment (6-mer frequency, TF over GST control)
- binding signal (CRX): 1.23 fold enrichment (6-mer frequency, TF over GST control)
- binding signal (ETV1): 1.38 fold enrichment (6-mer frequency, TF over GST control)
- binding signal (ERF): 1.39 fold enrichment (6-mer frequency, TF over GST control)
- binding signal (ETV3L): 1.3 fold enrichment (6-mer frequency, TF over GST control)
- binding signal (ETS2): 1.25 fold enrichment (6-mer frequency, TF over GST control)
- binding signal (SPDEF): 1.17 fold enrichment (6-mer frequency, TF over GST control)
- binding signal (ETV7): 1.12 fold enrichment (6-mer frequency, TF over GST control)
- binding signal (ELF5): 1.14 fold enrichment (6-mer frequency, TF over GST control)
- binding signal (ETV3): 1.13 fold enrichment (6-mer frequency, TF over GST control)
- binding signal (ETV6): 1.26 fold enrichment (6-mer frequency, TF over GST control)
